JMJD2A Tudor inh = inhibitors of human JMJD2A Tudor domain. AlphaScreen JMJD2A-Tudor / H3K4me3 peptide binding. Potency, µM (highest dose often 114 µM), inactives show at the top dose activity change, negative = inhibition, hits mostly inhibitors. 390,000 compounds, 4.4% hits. AID 504339; further: on the % scale 0 is the no-effect control and ±100 the full control effect; nearly all actives have a fitted effect of over 50% in size
Target sequence (O75164 whole entry, looked up, the tested form may be a part): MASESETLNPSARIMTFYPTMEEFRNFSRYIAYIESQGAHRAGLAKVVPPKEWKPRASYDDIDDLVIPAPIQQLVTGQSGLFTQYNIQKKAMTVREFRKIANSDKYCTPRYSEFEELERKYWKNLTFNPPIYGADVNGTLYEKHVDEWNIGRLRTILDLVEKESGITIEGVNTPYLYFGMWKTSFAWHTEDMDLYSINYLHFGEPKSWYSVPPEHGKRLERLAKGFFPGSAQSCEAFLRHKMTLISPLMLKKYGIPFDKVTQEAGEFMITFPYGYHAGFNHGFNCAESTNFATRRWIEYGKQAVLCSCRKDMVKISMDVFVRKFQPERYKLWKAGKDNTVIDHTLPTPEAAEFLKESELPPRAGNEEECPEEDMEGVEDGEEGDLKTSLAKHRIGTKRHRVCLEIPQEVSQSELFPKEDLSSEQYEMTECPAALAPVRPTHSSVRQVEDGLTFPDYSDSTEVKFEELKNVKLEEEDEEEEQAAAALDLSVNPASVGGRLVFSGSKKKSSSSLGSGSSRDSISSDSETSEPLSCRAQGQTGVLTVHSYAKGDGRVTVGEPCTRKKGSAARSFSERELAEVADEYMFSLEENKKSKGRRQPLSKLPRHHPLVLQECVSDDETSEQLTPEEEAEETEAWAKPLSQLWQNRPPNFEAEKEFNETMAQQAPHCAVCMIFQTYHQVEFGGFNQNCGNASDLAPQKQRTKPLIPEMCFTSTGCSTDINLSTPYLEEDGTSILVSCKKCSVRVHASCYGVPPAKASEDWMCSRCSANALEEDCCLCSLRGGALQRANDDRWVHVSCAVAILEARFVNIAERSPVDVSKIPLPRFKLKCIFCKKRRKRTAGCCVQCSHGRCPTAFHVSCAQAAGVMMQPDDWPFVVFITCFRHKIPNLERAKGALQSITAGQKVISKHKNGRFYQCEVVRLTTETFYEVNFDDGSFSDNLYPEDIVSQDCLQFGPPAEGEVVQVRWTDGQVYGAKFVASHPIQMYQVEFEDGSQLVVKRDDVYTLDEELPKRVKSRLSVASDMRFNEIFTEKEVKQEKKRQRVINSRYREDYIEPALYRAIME
G9a inh = blocks human histone lysine methyltransferase G9a | Q96KQ7 | G9a H3K9 monomethylation, AlphaScreen, 2 h | Potency, µM (series often up to 102 µM), without a hit: at the top dose activity, negative = inhibition, most hits filed as inhibitors | 350,000 compounds, 8.8% hits | AID 504332; further: on the % scale 0 is the no-effect control and ±100 the full control effect; nearly all actives have a fitted effect of over 75% in size
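Signal arises when biotinylated H3K9 peptide, once monomethylated, bridges streptavidin donor and antibody-captured acceptor beads. Enzyme at 20 nM was preincubated 15 min with test compounds; peptide 500 nM and SAM 20 uM then reacted for 2 h.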
Sfp inh = inhibitors of Bacillus subtilis Sfp phosphopantetheinyl transferase; Biochemical Sfp PPTase activity, qHTS; Potency, µM, without a hit: largest response in the series, negative = inhibition, usual class: inhibitors; 310,000 compounds, 3.5% hits; AID 1490;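 further: the enzyme is Sfp with the accession as filed and its product quenches rhodamine fluorescence; 0% = enzyme reaction without inhibitor and -100% = no enzyme wells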
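Sfp 15 nM + cpd, 15 min RT; start w/ rhodamine-CoA 5 uM, BHQ-2-YbbR 12.5 uM (final); 50 mM Hepes pH 7.6, 10 mM MgCl2, 0.01% NP-40, 0.01% BSA; read 525/598 nm at 0 and 30 min.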
L3MBTL1 inh = L3MBTL1 (human) inhibition | 230,000 compounds, 0.66% hits | Potency, µM (doses to about 57.1 µM), inactives show at the top dose activity, negative = inhibition, most hits filed as inhibitors | AlphaScreen L3MBTL1–H3K9me1 peptide binding | Q9Y468; further: on the % scale 0 is the no-effect control and ±100 the full control effect; nearly all actives have a fitted effect of over 60% in size
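Displacement of a biotinylated histone H3(1-15) peptide monomethylated at Lys9 (75 nM) from L3MBTL1 (50 nM) was measured by AlphaScreen after a 30 min room-temperature compound incubation; cefsulodin titration served as intraplate control.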
HP1b chromo inh = HP1-beta chromodomain-methylated histone interaction inhibition; P83916; AlphaScreen HP1-beta / biotin-H3K9me3 peptide binding; Potency, µM (titrated, usually from 114 µM), without a hit: at the highest dose activity change, negative = inhibition, most hits filed as inhibitors; 390,000 compounds, 0.56% hits; further: nearly all actives have a fitted effect of over 70% in size
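Compound inhibition of the preformed complex between 50 nM HP1-beta and 50 nM biotinylated H3K9me3 peptide was read by AlphaScreen. Buffer was PBS pH 7.4 with 0.01% Tween-20. Incubations ran 30 min at room temperature, with 10 ug/mL donor/acceptor beads.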
BAZ2B block = BAZ2B (human) inhibition; Q9UIF8; AlphaScreen BAZ2B-H3K14Ac peptide displacement; Potency, µM (titrated, usually from 114 µM), for the others: top-dose activity change, negative = inhibition, usual class: inhibitors; 360,000 compounds, 4.4% hits; further: on the % scale 0 is the no-effect control and ±100 the full control effect; nearly all actives have a fitted effect of over 60% in size
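AlphaScreen displacement: compounds (up to 110uM) incubated 30 min at room temperature with a preformed 50 nM BAZ2B/50 nM biotinylated H3K14Ac peptide complex in PBS pH 7.4 with Tween-20. Donor and acceptor beads at 10 ug/mL final added, 20 min light-protected before reading.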
Numbers without * were called inactive; ? = inconclusive; / = no result shown; [ ] = another dose, or the depositor's remark. In the library only some 12% were active in any assay of this set; here they are far more common. The call rests on the fitted dose curve; in most records, active means well fitted curve in the direction sought with a large enough effect; inconclusive means small, poorly fitted or top-dose-only effect, or another doubt; inactive means no such curve, though single readings can be large; an effect the other way counts as inactive or inconclusive. Potency means the concentration at half of the fitted maximal effect.

SMILES	JMJD2A Tudor inh	G9a inh	Sfp inh	L3MBTL1 inh	HP1b chromo inh	BAZ2B block
CN1CCN(CCCCOc2ccc(Br)cc2)CC1	20µM*	4.5µM*	-33%	-5%	?	56µM*
Cc1ccc2nc(SCC(=O)Nc3ccc(F)cc3F)[nH]c2c1	-19%	?	13%	2%	38%	2%
CCOC(=O)C1=C(CS(=O)(=O)c2cccc(C(F)(F)F)c2)NC(=O)NC1c1cccc(OC)c1 (stereo not drawn)	-12%	-39%[59 µM]	/	/	19%	3%
O=C(O)CC(NCc1ccco1)C(=O)OCC1CCCO1 (stereo not drawn)	?	7.9µM*	0%	13%	17%	50µM*
CCOC(=O)c1c(/N=C/c2cc(OC)cc([N+](=O)[O-])c2O)sc(C)c1C	?	20µM*	?	-1%	?	50µM*
CC(C)Cn1cc(NC(=O)Nc2cccc(C(F)(F)F)c2)c2ccccc2c1=O	-32%	?	/	/	31%	8%[57.1 µM]
CCCOc1ccc(C2C(=O)N(C3CCCCCC3)CC(=O)N2Cc2ccccc2OC)cc1OC (stereo not drawn)	-31%	-6%[59 µM]	/	/	22%	-16%
O=C(O)CCC/C=C\C[C@@H]1CO[C@H](C(F)(F)F)O[C@@H]1c1ccccc1O	/	/	1%	/	/	/
CC(=O)NC(c1ccco1)c1ccc2cccnc2c1O (stereo not drawn)	56µM*	-8%	10%	?	24%	20µM*
Cc1cc(C)cc(NC(=O)CSc2ccc(-c3ccco3)nn2)c1	-23%	25µM*	22µM*	-19%	-2%	?
CCn1c(SC(=O)NC2CCCCC2)nnc1-c1cccs1	4.5µM*	?	-7%	-1%	22µM*	4%
CC1=Nn2c(nnc2C2CCCCC2)SC1	-8%	-49%[59 µM]	79µM*	-3%	2%	-15%
COC(=O)c1c(NC(=O)COC(=O)c2ccccc2O)sc2c1CCCCC2	3%	?	-20%	37%	14%	32%
CCn1c(C(=O)N2CCc3ccccc3C2)cc2oc3ccccc3c21	?	?	?	/	-23%	50µM*
O=C(O)c1ccc(/C=N/NC(=O)c2cc(-c3ccc4c5c(cccc35)CC4)n[nH]2)cc1	?	?	11%	-19%	-14%	50µM*
COc1cc2c(cc1OC)[C@@H]1O[C@](CCCCN3C(=O)c4ccccc4C3=O)(C2)Oc2cc(C)n(-c3ccccc3)c(=O)c21	/	/	-3%	/	/	9%[22.9 µM]
CN(C)c1ccc(/C=C/c2nc3ccccc3s2)cc1	20µM*	19%[0.501 µM]	-6%	-20%	40µM*	32µM*
COc1cc2c(cc1OC)C(c1cc3ccc(C)cc3[nH]c1=O)N(C(=O)c1ccco1)CC2 (stereo not drawn)	?	?	-10%	/	?	-36%
CCCOc1ccc(C(=O)Nc2ccccc2[N+](=O)[O-])cc1	56µM*	/	/	/	?	/
Cc1ccc(S(=O)(=O)N2CCc3cc(C(=O)Nc4c(C)cccc4C(C)C)ccc32)cc1	-11%	7%[59 µM]	/	/	26%	-13%
COc1ccc(-c2ccc(SCC(=O)c3ccccc3)nn2)cc1OC	-21%	50µM*	-4%	/	18%	-18%
COc1ccc(C2CC(O)(c3ccccc3)Oc3cc(C)c(Cl)c(C)c32)cc1 (stereo not drawn)	-20%	/	16%	/	28%	/
COc1ccccc1OCC(=O)N1CCCC(Nc2ccc(C)c(C)c2)C1 (stereo not drawn)	?	/	3%	/	-28%	?
Cc1nc2ccc(NC(=O)C3COc4ccccc4O3)cc2s1 (stereo not drawn)	-9%	-49%	8%	/	10%	-32%
Cn1c(=O)c2c(ncn2Cc2ccc(Cl)cc2)n(C)c1=O	-8%	-2%[0.501 µM]	1%	7%	49%	0%
SMILES	JMJD2A Tudor inh	G9a inh	Sfp inh	L3MBTL1 inh	HP1b chromo inh	BAZ2B block
CN(C)/C=C/C(=O)/C=C/c1cn(-c2ncc(C(F)(F)F)cc2Cl)c2ccccc12	-26%	10µM*	-3%	-14%	-6%	-11%
Cc1cccc(NC(=O)CSCC(=O)Nc2cccc(S(=O)(=O)N3CCCCCC3)c2)c1	-21%	35µM*	/	-8%	1%	-36%
Cc1cc(SCC(=O)NCc2ccc(F)cc2)nc(=O)[nH]1	14%	5%[59 µM]	/	/	48%	3%
CCOc1ccccc1/C=C\c1nc(O)c([N+](=O)[O-])c(=O)[nH]1	13%	-10%	1%	/	22%	-17%
CC(C)COc1ccc(-c2nn(-c3ccccc3)cc2/C=C2/SC(=S)N(CC(=O)O)C2=O)cc1	45µM*	50µM*	-21%	-20%	40µM*	45µM*
O=c1[nH]c(-[n+]2ccccc2)c(/C=N/NC([S-])=Nc2ccccc2)s1	-28%	22µM*	?	-20%	-6%	-38%
Oc1cc2ccccc2cc1-c1n[nH]c(=S)n1Cc1ccco1	?	1.6µM*	22µM*	-30%	-8%	?
O=C(O)C(Cc1c[nH]c2ccccc12)NS(=O)(=O)c1cccc(Cl)c1Cl (stereo not drawn)	-11%	-18%	3%	/	16%	89µM*
CN1CCN(c2ccc(NC(=O)c3cccc(OCc4ccccc4)c3)cc2)CC1	?	16µM*	-15%	-4%	-4%	?
Cn1cccc1/C=N/N1CCN(c2ccccn2)CC1	?	16µM*	-83%	-12%	-58%	50µM*
CN1c2ccc(Cl)cc2-c2nc(SCC(=O)NCc3ccccc3)ncc2S1(=O)=O	-10%	3%[59 µM]	/	/	4%	3%
Cn1nc(-c2ccc(F)cc2)nc2c(=O)n(C)c(=O)nc1-2	-3%[57.1 µM]	/	/	/	14%[57 µM]	/
O=C1/C(=C/c2cccnc2)SC(=S)N1Nc1ccccc1	-7%	40µM*	-25%	-15%	19%	?
COc1cccc(C(=O)Nc2nc(-c3ccncc3)cs2)c1	-16%	32µM*	?	/	7%	/
Cc1cc(NC(=O)CSCC(=O)N(C)Cc2cccc(Cl)c2)no1	-4%	12%[0.501 µM]	/	6%	21%	14%
CCOCCCNC(=O)Nc1cc(C(=O)NCc2ccc(C(C)C)cc2)ccc1N1CCCC1	?	?	/	/	-19%	-39%
CN(C)CC(=O)c1c[nH]c2ccccc12	50µM*	27%[0.501 µM]	15%	9%	19%	-23%
COc1ccc2oc(C(=O)OCC(=O)N3CCN(S(=O)(=O)c4ccccc4)CC3)c(C)c2c1	-18%	50µM*	/	-19%	20%	7%
CSc1nc(N(C)CCO)c2sc3nc(-c4ccco4)c4c(c3c2n1)CCC4	25µM*	15%[0.0925 µM]	79µM*	?	-60%	50µM*
O=C1CC(c2ccccc2)Sc2ccccc2N1 (stereo not drawn)	-4%	45µM*	-8%	3%	38%	-2%
COc1cc(C)ccc1OCCCOc1ccccc1Br	-13%	/	-10%	43%	68%	51%
O=C1/C(=C\c2ccc3c(c2)OCO3)CCC/C1=C/c1ccc2c(c1)OCO2	?	14µM*	-27%	-28%	-22%	25µM*
